26 compounds from PubChem BioAssay (NCATS) can be followed below.

Test [1] in a line: qHTS assay for measurement of the activity of small molecule inhibitors on Zika virus induced Caspase-3 activity in human iPSC derived neural progenitor cells (hNPCs) (AID 1224857). Also: nearly all actives have a fitted effect of over 65% in size. Particulars: hNPCs ZIKV-induced caspase-3/7, Caspase-Glo luminescence, 6 h; series mostly up to 45.7 µM. An outline of the steps:
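Human iPSC-derived neural progenitor cells pretreated 1 hr with compounds, then infected with Zika virus (2 FFU/cell) for 6 hours at 37 C. Caspase-3/7 measured by Caspase-Glo luminescence; % inhibition calculated from induction scaled to uninfected (0%) and infected (100%) wells.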
A general note: qHTS replaces the single test concentration by a dilution series.

Test [2] is described as follows: qHTS assay for measurement of the activity of small molecule inhibitors on Zika virus induced Caspase-3 activity in human astrocytoma cells (AID 1224859). The note with it: SNB-19 ZIKV-induced caspase-3/7, luminescence, 6 h; series mostly up to 45.7 µM. An outline of the steps:
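SNB-19 astrocytoma cells, 250/well, pretreated 1 h with compounds, then Zika virus at 2 FFU/cell for 6 h at 37 C; Caspase-Glo 3/7 luminescence after 30 min; percent inhibition normalised to uninfected and infected controls.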

Inconclusive results are not listed. Entries that show only a call come without a potency. The source made the active and inactive calls. Calls follow the shape of the dose curve; as a rule, active = well fitted inhibition curve with a large enough effect; inconclusive = small, poorly fitted or top-dose-only effect; inactive = no such curve, though single readings can be large or run the other way.

For `CCN(CC)CC(=O)OCC(=O)[C@@]1(O)CC[C@H]2[C@@H]3CCC4=CC(=O)CC[C@]4(C)[C@H]3[C@@H](O)C[C@@]21C`, the Potency entry in test [1] is “inactive”. Moreover, in test [2], the compound was classed as inactive.
Consider `CC1c2ccccc2CN1NC(=O)c1ccc(Cl)c(S(N)(=O)=O)c1` (configuration not stated), for which, in test [1], the Potency result was “inactive”. In test [2], the result was inactive.
On to `CC(CC(C#N)(c1ccccc1)C(C)C)N(C)C` (configuration not stated), for which the Potency entry in test [1] was “inactive”. Besides, the compound was classed as inactive in test [2].
As for `CC(=O)N(CC(=O)N(C)C)c1ccccc1`, the Potency entry in test [1] is “inactive”. The compound was called inactive in test [2].
For `O=[N+]([O-])c1ccc(O)c2ncccc12`, in test [1], the Potency entry is “inactive”. In addition, the result in test [2] was inactive.
As to `Nc1ccc(C(=O)N2CC3CC(CN(Cc4ccccc4)C3)C2)cc1`, in test [1], the Potency result was “inactive”. Moreover, the result in test [2] was inactive.
With `Nc1c(I)cc(I)c(C(=O)N(CCC(=O)O)c2ccccc2)c1I`, the Potency result in test [1] is “inactive”. Moreover, the result in test [2] was inactive.
Regarding `CN1[C@@H]2CC[C@H]1CC(NC(=O)n1c(=O)[nH]c3ccccc31)C2` (some centres not stated), in test [1], the Potency result is “inactive”. Further, the call in test [2] was inactive.
Regarding `CCCCCC(=O)O[C@]1(C(C)=O)CC[C@H]2[C@@H]3CCC4=CC(=O)CC[C@]4(C)[C@H]3CC[C@@]21C`, the Potency result in test [1] was “inactive”. In addition, the call in test [2] was inactive.
`O=C1NC(c2cccc([N+](=O)[O-])c2)=CCN1c1ccccc1O`: the Potency entry in test [1] is “inactive”. For the same compound, the result in test [2] was inactive.
Take `O=C(O)c1ccc(OCCN2CCCCC2)cc1`: the Potency result in test [1] was “inactive”. Further, in test [2], the compound was called inactive.
Regarding `C[C@H](CN1CCCC1)C(=O)c1ccc(C(F)(F)F)cc1`, in test [1], the Potency result is “inactive”. The outcome in test [2] was inactive.
Take `COc1ccc2c(c1)c(CC(=O)OC/C=C(\C)CC/C=C(\C)CCC=C(C)C)c(C)n2C(=O)c1ccc(Cl)cc1`: the Potency result in test [1] is “inactive”. The result in test [2] was inactive.
Consider `CCOc1ncc(F)c(=O)[nH]1`, for which the Potency entry in test [1] was “inactive”. The result in test [2] was inactive.
For `CO/N=C(/C(=O)N[C@@H]1C(=O)N2C(C(=O)[O-])=C(C[n+]3ccn4ncccc43)CS[C@H]12)c1nsc(N)n1`, the Potency entry in test [1] is “inactive”. Moreover, in test [2], the outcome was inactive.
`O=C(O)c1ccccc1Nc1cc(Cl)ccc1C(=O)O`: the Potency result in test [1] was “inactive”. For the same compound, the compound was classed as inactive in test [2].
Regarding `CN=C(N)NC(=O)Nc1c(C)cccc1C`, in test [1], the Potency entry was “inactive”. Further, the outcome in test [2] was inactive.
On to `Nc1ncnc2nc[nH]c12`, for which the Potency entry in test [1] was “inactive”. The outcome in test [2] was inactive.
For `CC(=O)N[C@@H](CCC(N)=O)C(=O)O`, in test [1], the Potency entry is “inactive”. In test [2], the outcome was inactive.
For `CN(C)[C@@H]1C(=O)C(C(N)=O)=C(O)[C@@]2(O)C(=O)C3=C(O)c4c(O)cccc4C[C@H]3C[C@@H]12`, the Potency entry in test [1] was “inactive”. Besides, the call in test [2] was inactive.
Turning to `O=C1[C@@H]2[C@H]3CC[C@H](C3)[C@@H]2C(=O)N1CCCCN1CCN(c2ncccn2)CC1`, in test [1], the Potency entry was “inactive”. The result in test [2] was inactive.
With `c1ccc2c(c1)CCc1ccccc1N2`, the Potency entry in test [1] is “inactive”. In test [2], the compound was classed as inactive.
Take `CC(C)C[C@H](NC(=O)CNC(=O)[C@H](Cc1ccc(O)cc1)NC(=O)[C@H](CO)NC(=O)[C@H](Cc1c[nH]c2ccccc12)NC(=O)[C@H](Cc1cnc[nH]1)NC(=O)[C@@H]1CCC(=O)N1)C(=O)N[C@@H](CCCN=C(N)N)C(=O)N1CCC[C@H]1C(=O)NCC(N)=O` (stereo in doubt): in test [1], the Potency entry is “inactive”. For the same compound, in test [2], the compound was called inactive.
On to `O=C(OCC(O)CO)c1ccccc1Nc1ccnc2c(C(F)(F)F)cccc12` (configuration not stated), for which the Potency result in test [1] is “inactive”. The compound was classed as inactive in test [2].
With `CCOC(=O)c1ccc(O)c(O)c1`, the Potency result in test [1] was “inactive”. Further, the compound was called inactive in test [2].
Regarding `C[N+](C)(CCOc1ccccc1)Cc1cccs1`, the Potency result in test [1] was “inactive”. For the same compound, the compound was called inactive in test [2].
